From PubChem BioAssay AID651558 (National Center for Advancing Translational Sciences (NCATS), 2012) come the findings set out here.

Molecules are shown by their SMILES. About 480 (40%) of roughly 1,200 compounds were called active. Inconclusive results (about 29%) are left out. This is one part of the list. A number with no mark means an inactive call. The call rests on the fitted dose curve; in most records, active means well fitted inhibition curve with a large enough effect; inconclusive means small, poorly fitted or top-dose-only effect; inactive means no such curve, though single readings can be large or run the other way.
On the % scale 0 is the no-effect control and ±100 the full control effect; potency means the concentration at half of the fitted maximal effect.

The nature of this assay: qHTS Assay to Find Inhibitors of Chronic Active B-Cell Receptor Signaling: Hit Validation in Primary Screen. Further: nearly all actives have a fitted effect of over 75% in size. To be noted: ABC-DLBCL IkB-luc/CBR ratio luminescence, 4 h; series mostly up to 46.1 µM; activity change, negative = inhibition: at the top concentration. From the text: Diffuse large B-cell lymphoma (DLBCL) is the most common category of non-Hodgkin lymphoma, with ~20,000 new cases per year in the United States. DLBCL should be regarded as a collection of different neoplasms. Microarray gene expression analysis has defined two principal types of DLBCL, named for their similarity to normal B cell stages or activation states: a germinal center B-cell (GCB) type, and an activated B-cell (ABC) type. In ABC-DLBCL, a constitutive high-level activity of the NF-kappaB family of transcription factors has been observed (1) and NF-kappaB target genes are more highly expressed in ABC primary tumors than in GCB tumors. Functional studies have shown a constitutive high-level activity of the IkappaB (inhibitor of kappa-B) kinase (IKK) complex. […] Further analysis of DLBCL primary tumors for NF-kappaB target gene expression imply that although CARD11 is required for constitutive IKK activity in all ABC-DLBCL lines, mutations in CARD11 may be the root cause of IKK activation only in lines or tumors with such mutations. In other words, CARD11 mutations may explain NF-kappaB activation in only 10% of ABC-DLBCL cases. […] This process has been termed 'chronic active BCR signaling' (CABS). The goal of this screen is to find small-molecule inhibitors of the CABS pathway found in ABC-DLBCL lines using a cell-based assay that measures IkappaBalpa stability, which has already been extensively validated in the OCI-Ly3 line (PubChem AID:445; REF: 4). […] A cell-sensor assay for I-kappa-B-alpha stabilization has been developed. The assay uses green (CBG68) and red (CBR) emitting beetle luciferases [Chroma-GloTM developed by Promega Corp.] where the green luciferase is fused to IkappaBalpha and the red luciferase is present in its native state. Both luciferase genes are stably present in the TMD8 human ABC DLBCL cell line, but their expression is under the control of tetracycline-inducible promoters. Following the addition of doxycycline to induce expression of the luciferases, the green luminescence in control cultures rises only slowly because the CBG fusion partner IkappaBalpha is targeted by IKK activity for rapid degradation. In contrast, green luminescence rises rapidly in the presence of proteasome inhibitors or IKK inhibitors. The rise in red luminescence of CBR is not affected by proteasome or IKK inhibitors, and serves as normalization for cell number and nonspecific effects. Compounds were screened as a concentration-titration series that ranged from 46 uM to 3 nM. NIH Molecular Libraries Probe Production Network [MLPCN] NIH Chemical Genomics Center [NCGC] MLPCN Grant: R03 DA031086 PI Name: Dr. R. Eric Davis
Cells were seeded in 1536-well plates at 5000 cells/4uL in IMDM medium containing 0.5% FBS, w/o phenol red, 1% penicillin/streptomycin. Then, 23 nL of compounds or DMSO were delivered to each well using a pin tool. One uL 20ng/ml doxycycline was then dispensed into white solid 1536-well plates and the plates were incubated at 37C/5% C02 in a cell incubator for 4 hrs. Then 4 uL luminescent substrate mix (in-house prepared: 150 mM Tris-Cl, pH 7.6, 3 mM MgCl2, 1% Triton X-100, 5 mM DTT, 0.2 mM CoA, 0.15 mM ATP, 5 mM D-luciferin, final concentrations) was added to each well. The plate was incubated at r.t. for 10-15 min. The plates were measured on a ViewLux plate reader for green luminescence (540/20 nm filter) and red luminescence (618/8 nm filter). The green and red luminescent signals were corrected for red and green luminescence filter overlap using previously determined filter calibration constants (determined using the procedure outlined in the Promega Technical Manual; REF 4). The %Activity was determined from the ratio of corrected green/red luminescent values. MG132 were used as control. Green luminescent and ratio %Activity was determined by normalizing to the difference in signal between basal cells (0% Activity) and cells incubated with 10 uM of the proteasome inhibitor MG-132 (100% Activity). […]
(qHTS replaces the single test concentration by a dilution series.)
`CN(C)C(=S)SSC(=S)N(C)C`: the Potency is 16400 nM (active). Turning to `O=c1c2ccccc2nc(/C=C/c2ccc([N+](=O)[O-])o2)n1-c1ccc(O)cc1`, the Potency is 4110 nM (active).

For the molecule `C#CCOc1cc(C2C3=C(COC3=O)Nc3cc4c(cc32)OCO4)ccc1OC` (stereo unspecified), the Potency was 1460 nM (active). `CCCCOCCCn1c(N)c(C(=O)OCCOC)c2nc3ccccc3nc21`: the “activity change, negative = inhibition” value is 7.36%. On to `COc1ccc(-c2nn(CCC#N)cc2C(=O)Nc2ccc(C(C)=O)cc2)cc1[N+](=O)[O-]`, for which the “activity change, negative = inhibition” value is 81.1%.

With `COc1cc([C@@H]2c3cc4c(cc3[C@H](O)[C@H]3COC(=O)[C@H]23)OCO4)cc(OC)c1OC`, the Potency was 46.1 nM (active). For the molecule `CC[C@]12CC[C@H](O)CC1=CCC1C2CC[C@]2(C)C(=O)CCC12` (stereo partly specified), the “activity change, negative = inhibition” value is -9.41%. In the case of `COc1ccc(C(=O)Oc2cccc3cccnc23)cc1S(=O)(=O)N1CCOCC1`, the “activity change, negative = inhibition” value is -4.8%. In the case of `CCc1ccccc1N1C(=O)/C(=C/c2ccc(N3CCN(C)CC3)o2)C(=O)NC1=S`, the “activity change, negative = inhibition” value was 27.4%.

With `C/C(=N\N1CCCCC1)c1c(O)[nH]c(=O)[nH]c1=O`, the “activity change, negative = inhibition” value is -16.6%. On to `COc1cc2c(c(OC)c1OC)-c1ccc(O)cc1[C@@H](NC(C)=O)CC2`, for which the Potency was 461 nM (active). In the case of `CCNC(=O)[C@H]1O[C@@H](n2cnc3c(N)ncnc32)[C@H](O)[C@@H]1O`, the Potency was 130 nM (active). Consider `COc1cc(C2c3cc4c(cc3CC3COC(=O)C32)OCO4)cc(OC)c1OC` (stereo unspecified), for which the “activity change, negative = inhibition” value was 56.7%. For `Cc1cc(C)c(C(=O)CN2CCOCC2)c(C)c1`, the “activity change, negative = inhibition” value is -10.1%. With `COc1ccc(C=C2C(=O)N(C)C(=O)N(C)C2=O)cc1COc1ccc(NC(C)=O)cc1`, the “activity change, negative = inhibition” value was -14.9%. Regarding `CCC(=NCCC(c1ccccc1)c1ccccc1)c1c(O)[nH]c(=O)[nH]c1=O`, the Potency was 20600 nM (active). Take `COc1cc2c(cc1O)CC[C@@H]1[C@@H]2CC[C@]2(C)[C@@H](O)CC[C@@H]12`: the Potency is 18400 nM (active).

For the molecule `O=C1C(=O)c2cccc3cccc1c23`, the Potency is 18400 nM (active). On to `C=CC[C@@H](CC/C=C/C=C/CC/C=C\[C@@H]1CSC([C@@H]2C[C@@H]2C)=N1)OC`, for which the Potency was 820 nM (active). As to `O=c1c2ccccc2[se]n1-c1ccccc1`, the Potency was 20600 nM (active). `COc1cc2c(c(OC)c1OC)-c1ccc(O)c(=O)cc1C(NC(C)=O)CC2` (stereo unspecified): the Potency was 231 nM (active).
